Results reported in publication PMC7819943, “Rice protein-binding microarrays: a tool to detect cis-acting elements near promoter regions in rice”.
The full ranking holds about 68,000 sequences; the median of “fluorescence intensity (a.u.)” is about 9,100, and the highest 2% start at about 16,000. This excerpt belongs to a sample that is enriched for the highest values.

Target: OsWRKY34 (Oryza sativa, UniProt Q0JBA9 1-250)
Test: protein-binding microarray (RPBM); PBS, 2% BSA, 51.3 ng/ul salmon testes DNA, 50 uM zinc acetate, 200 nM TF, 25 C, 1 h; high values mean tight binding
Conditions: protein: recombinant; tags: N-terminal polyhistidine and DsRed monomer fusion (pET32a); label: CyDye5-dUTP incorporated in the synthesized complementary strand; 3' TTTTT single-stranded linker to array surface; dsDNA, one strand shown
Method in brief: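 The binding signal is fluorescence intensity per feature, in arbitrary units, read on an Axon 4000B scanner. Polyhistidine- and DsRed-tagged transcription factors (N-terminal fusions) from E. coli BL21-CodonPlus were purified on Ni–NTA and applied at 200 nM for 1 h at 25 °C to a double-stranded, BSA-blocked custom Agilent array in buffer with 50 µM zinc acetate.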

Sequence of OsWRKY34 (Q0JBA9 entry or part of it): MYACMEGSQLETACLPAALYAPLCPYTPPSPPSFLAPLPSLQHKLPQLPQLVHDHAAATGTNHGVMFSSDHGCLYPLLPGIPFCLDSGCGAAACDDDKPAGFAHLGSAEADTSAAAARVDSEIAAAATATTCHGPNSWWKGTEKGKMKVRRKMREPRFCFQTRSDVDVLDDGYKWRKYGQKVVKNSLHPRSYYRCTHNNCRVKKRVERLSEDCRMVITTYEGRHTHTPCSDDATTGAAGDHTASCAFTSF

Sequence | binding signal
AATACATTTTACCTCGATTGTTATTAGCATATTTTTTTTGCGGAGTCACCTAGTGCAG | 8890 fluorescence intensity (a.u.)
GCCATGTGACTAGACCGAGCTAGCTCGCTCGATCGATCTCCGGAGTCACCTAGTGCAG | 8510 fluorescence intensity (a.u.)
GTTAACTTTTTAGCACATGTTTGACCGTTCGTCTTATTCACGGAGTCACCTAGTGCAG | 12600 fluorescence intensity (a.u.)
CATGTGTTTACTGGGGTGGTTGTTGTAACAAAATTGAGTACGGAGTCACCTAGTGCAG | 9360 fluorescence intensity (a.u.)
AACAATCACCTAGGCTAAATGTTACTTCCTCCGTTTCACACGGAGTCACCTAGTGCAG | 9190 fluorescence intensity (a.u.)
TTTACAGTTGATTTTGACGGGTTTGTTGGCGAGGATTTTTCGGAGTCACCTAGTGCAG | 9360 fluorescence intensity (a.u.)
GGGTTTGGGGATCGATTGATTTATAGGCTTTTTTGTTTTTCGGAGTCACCTAGTGCAG | 8810 fluorescence intensity (a.u.)
GGGTGAGTGTGTGTTGTGCGTTGTGAGTGTGTATGTGTTTCGGAGTCACCTAGTGCAG | 17200 fluorescence intensity (a.u.)
CATTGACTTTTTTAAACATGTTTGACTGTTCGTCTTATTCCGGAGTCACCTAGTGCAG | 11500 fluorescence intensity (a.u.)
TCTTGATTGGTTGTTTTGGTTTGTTTCTTATTTATGTTTGCGGAGTCACCTAGTGCAG | 8920 fluorescence intensity (a.u.)
ACTCTCTCCGTTTCGAAATGTTTGACGCTGTTGACTTTTTCGGAGTCACCTAGTGCAG | 17500 fluorescence intensity (a.u.)
AACCTCAATTTTGTTTGTTTTGCCTTTTGGTTCAAATACTCGGAGTCACCTAGTGCAG | 8180 fluorescence intensity (a.u.)
CCTTGCCTAGTCGCTGCTGCTGTTTATAAATTTCAACTCCCGGAGTCACCTAGTGCAG | 8810 fluorescence intensity (a.u.)
GTGGAGGGGCGGCGTTGGGCAGAGGGGCGGCACGGGTGAACGGAGTCACCTAGTGCAG | 12800 fluorescence intensity (a.u.)
ATCACTCTTCTTGGTCGTTCTTGCCATTCTTGTACCGCGACGGAGTCACCTAGTGCAG | 18200 fluorescence intensity (a.u.)
CTCTACTATCGATCTTTTTTCCACGTCGGTCGCGGCTTTTCGGAGTCACCTAGTGCAG | 9580 fluorescence intensity (a.u.)
GCACTTATCGTTTATTTTCTTATAATTTATTTTATCATTGCGGAGTCACCTAGTGCAG | 8830 fluorescence intensity (a.u.)
AGTCCATCTAATTCGGCTGCACTCTTTTTCCCCTGTGAAGCGGAGTCACCTAGTGCAG | 8530 fluorescence intensity (a.u.)
CTCGCTTCTTCTTCCTTCTTTCCGTCCTCGCCGCCCCGCGCGGAGTCACCTAGTGCAG | 8470 fluorescence intensity (a.u.)
CCGTCGATTTGGTTGGTTGGTTGATCGGCGGCGAGGAGGGCGGAGTCACCTAGTGCAG | 11400 fluorescence intensity (a.u.)
CACTCTCTCTCGCTGTCTTTCTCTCCTTCCATTTCATTTCCGGAGTCACCTAGTGCAG | 8250 fluorescence intensity (a.u.)

Sequence | binding signal
AGATTATTTTGCTCGATTTTGAATTTTTCATGCATCCGTCCGGAGTCACCTAGTGCAG | 9150 fluorescence intensity (a.u.)
ATTTTTTTTGTCAAACTGCCACGAAAGCGTCACGTTAATACGGAGTCACCTAGTGCAG | 8240 fluorescence intensity (a.u.)
CCGCGGCCCAATAGCTCTTAGCCCATTGCCATCCGCCATCCGGAGTCACCTAGTGCAG | 9820 fluorescence intensity (a.u.)
TCCCGCTTCTCCTCCGTCGCTCTCCGCCGCCGCCGCCACCCGGAGTCACCTAGTGCAG | 10200 fluorescence intensity (a.u.)
TTCTGTTTGGGTTTTGATTTGTTTCGGTTTGGCTGTTCTTCGGAGTCACCTAGTGCAG | 10600 fluorescence intensity (a.u.)
GAATTCTTGTGTTCCAAGCATTTCGATTTGCTCCTCTCTTCGGAGTCACCTAGTGCAG | 9020 fluorescence intensity (a.u.)
ATTTCTCTTGCCTATGTTTTCATTTTGCAATTATTTTTGTCGGAGTCACCTAGTGCAG | 10500 fluorescence intensity (a.u.)
GGCGAAGTACTTCTTGGTGTTGTTGCTGCCGCTGCCGGCGCGGAGTCACCTAGTGCAG | 8120 fluorescence intensity (a.u.)
CACATTGCGTCTTGTAGTCTGTATTGTAGCTGACTATATACGGAGTCACCTAGTGCAG | 8820 fluorescence intensity (a.u.)
ATCTGATTTTTATTTTCAGCATATGCATCGTTTTCATGTTCGGAGTCACCTAGTGCAG | 10200 fluorescence intensity (a.u.)
CACCCTTCTTCTCACCCATTGACGGATGCCCTGGAGGTTTCGGAGTCACCTAGTGCAG | 10400 fluorescence intensity (a.u.)
CAATGACCTTTTTTTTTCCTCTCTCTGTTGCTTCCGATATCGGAGTCACCTAGTGCAG | 8500 fluorescence intensity (a.u.)
CCGCCTCCTTTGACCCTACCAAAATTTACCGTTGACCATGCGGAGTCACCTAGTGCAG | 20000 fluorescence intensity (a.u.)
CTCCTCTCGCCGCCGCCGCCACCGCCACCGCCGCCGCTCCCGGAGTCACCTAGTGCAG | 10100 fluorescence intensity (a.u.)
GGCGGCATCTCGCTCTACCGCGGGTGGGGCTTCGACTCCGCGGAGTCACCTAGTGCAG | 12100 fluorescence intensity (a.u.)
GGGGTTTCTCATGGGCCAACTATACATTCACACGCGGCCGCGGAGTCACCTAGTGCAG | 17400 fluorescence intensity (a.u.)
TTCGGGCATACGCCACCCCGCCTTGTCATCCACCGCGCCCCGGAGTCACCTAGTGCAG | 8470 fluorescence intensity (a.u.)
CCTGGTTGGTTTGGCTCGCACGTGGCGCGTCGTCCTACGCCGGAGTCACCTAGTGCAG | 9870 fluorescence intensity (a.u.)
AGTATTGTTTTCTCGCTGTCTCTATCCAAATCTTTGAAAACGGAGTCACCTAGTGCAG | 17200 fluorescence intensity (a.u.)
ATACTCTTGGTTTATCTTTGATTTTGTATATCTTTTTATTCGGAGTCACCTAGTGCAG | 9720 fluorescence intensity (a.u.)
AGAAGGAGGAGGAGGAGGAGGAGGAGGAGGGGAGGAGAGCCGGAGTCACCTAGTGCAG | 10400 fluorescence intensity (a.u.)

Sequence | binding signal
CGTAGTAATGTCTGAATTCACCGCCTTAATCCTGTCACGACGGAGTCACCTAGTGCAG | 8450 fluorescence intensity (a.u.)
TGACGCCGTTGGTTTTTTTAAACATGTTTGACCATTCGTCCGGAGTCACCTAGTGCAG | 8990 fluorescence intensity (a.u.)
GCATCCTAACATCCCGCCGAAGGACCTTTTCAACCTCATCCGGAGTCACCTAGTGCAG | 8300 fluorescence intensity (a.u.)
GTTGGGGTGGAGGGCTGCTCCAGGTGAGAGGGCTGGGCATCGGAGTCACCTAGTGCAG | 9900 fluorescence intensity (a.u.)
TTTTTAATAGATGACGCCGTTGACTTTTTCTCACATGTTTCGGAGTCACCTAGTGCAG | 34300 fluorescence intensity (a.u.)
GCAGAGAGAGGGGAGGAGGGTGGGTGGCGGCGGCGGCTAGCGGAGTCACCTAGTGCAG | 14400 fluorescence intensity (a.u.)
TGCACCTGTTTGGCTTAGTACCAGTGCGCTACTGGTTTCACGGAGTCACCTAGTGCAG | 9680 fluorescence intensity (a.u.)
GGTTGGTTTCTTTGTTTTTCTCTTATATTTACACTATATTCGGAGTCACCTAGTGCAG | 23800 fluorescence intensity (a.u.)
CCAAAAACACTCACTCGGCCCACATCACGCCACCACCCCGCGGAGTCACCTAGTGCAG | 9750 fluorescence intensity (a.u.)
CACTTTTTCATGGATTTTTACTTATTTAATGATTTTTTATCGGAGTCACCTAGTGCAG | 8240 fluorescence intensity (a.u.)
ACCAGCTTTCTTTCTCGTGCTTTCCTCTTCTTCTTTTTTTCGGAGTCACCTAGTGCAG | 10900 fluorescence intensity (a.u.)
GGCCTAATTATTGCCTTAATTTTTCTCTTTGGTTTTCTCACGGAGTCACCTAGTGCAG | 9070 fluorescence intensity (a.u.)
GCCTCGTCCACTCCACCACGCCGCCGAAAGCCGCAACTCTCGGAGTCACCTAGTGCAG | 9580 fluorescence intensity (a.u.)
TCCTATGTTTTTCCTGCGGTCCAATCAAACGGTCATTCTTCGGAGTCACCTAGTGCAG | 12300 fluorescence intensity (a.u.)
CTCCATTCTTGTTTGTTCCTTCTTTGCTTTCAGCTGCTTTCGGAGTCACCTAGTGCAG | 15000 fluorescence intensity (a.u.)
CTATATATAAACGAGCACATCTCGTCGTCCCTCGCCATTCCGGAGTCACCTAGTGCAG | 10400 fluorescence intensity (a.u.)
GGCCCTGAGCTCTCTCTTGCTGCTTCTTTTAATGGGTTTTCGGAGTCACCTAGTGCAG | 9680 fluorescence intensity (a.u.)
GGTTAGGGTTTGGGGTGGGGAGGGGTGGATGCGCGTGGGCCGGAGTCACCTAGTGCAG | 21600 fluorescence intensity (a.u.)
GGTCTATGTCTCTCTGATTATTTCTTTTACTAATTGTTTGCGGAGTCACCTAGTGCAG | 9060 fluorescence intensity (a.u.)
GCGGGAGGAGAGCGGCGGGCGGCGGGCGGCGGCGGCTGTGCGGAGTCACCTAGTGCAG | 9520 fluorescence intensity (a.u.)
GTCAAGAATGTGCTAAAAAGTCAACGGTGTCAAACAGTTTCGGAGTCACCTAGTGCAG | 10600 fluorescence intensity (a.u.)

Sequence | binding signal
ACGCCGTTGACTTTTTAAGCAACATTTGACCATTCGTTTTCGGAGTCACCTAGTGCAG | 30000 fluorescence intensity (a.u.)
TTTACATCTAATATTTTTTATTTGGGGTTCAGCGGGCATTCGGAGTCACCTAGTGCAG | 11100 fluorescence intensity (a.u.)
GACTTTATATGTGACTTTTTTTTTAACTTTTTCATAATTTCGGAGTCACCTAGTGCAG | 9730 fluorescence intensity (a.u.)
TGTTCTACTTGGCTGTCTCATACTTTTTTTATTTCTCTCTCGGAGTCACCTAGTGCAG | 11200 fluorescence intensity (a.u.)
GATGGCGTACCAAAGTACTGGTAAAAACATCTTCAGTTTTCGGAGTCACCTAGTGCAG | 22300 fluorescence intensity (a.u.)
GTAATTTAATGTTCATTATGGTGTTTCTTAATTGTTTTTTCGGAGTCACCTAGTGCAG | 9320 fluorescence intensity (a.u.)
CGGATGGTCAAACGTTGGTCAAAAAGTCAACGGCGTCATACGGAGTCACCTAGTGCAG | 19600 fluorescence intensity (a.u.)
GCTAGCGCTGGAATGGTCCTACTTCTTTCATTTACAACATCGGAGTCACCTAGTGCAG | 8690 fluorescence intensity (a.u.)
GTTGACTTTTTTTTAAACATGTTTGACCATTCATCTTATTCGGAGTCACCTAGTGCAG | 11100 fluorescence intensity (a.u.)
GGGGTATGAAATGTTTTTTTTTTCCTTTACGTTTCTTTTTCGGAGTCACCTAGTGCAG | 15400 fluorescence intensity (a.u.)
TTGCCTTGCCAGTCAGTGCTCGAGTTCGTCTCGCTCTCCGCGGAGTCACCTAGTGCAG | 8730 fluorescence intensity (a.u.)
GGTCTTGTCTGTTGTGTTAGCCATTTGTACCAACTCATGACGGAGTCACCTAGTGCAG | 12000 fluorescence intensity (a.u.)
CGTTCTGTCATTTGGGTTTTATGTTTGTTCTCTCTTGTTTCGGAGTCACCTAGTGCAG | 12000 fluorescence intensity (a.u.)
TTTTTTTTTTATCCGTCCCTACTCCTCGCACCTTAAAAATCGGAGTCACCTAGTGCAG | 10300 fluorescence intensity (a.u.)
CCCACACGCGCTCCATGCATCTCCACCACGCTCCATGTGTCGGAGTCACCTAGTGCAG | 11000 fluorescence intensity (a.u.)
CACCATTGACTTTTTAGCACATGTTTGACCGTTCGTCTTACGGAGTCACCTAGTGCAG | 14800 fluorescence intensity (a.u.)
AGAACTAGAAGACCACACGCTGTCTCACTTGTTGCAAAATCGGAGTCACCTAGTGCAG | 8050 fluorescence intensity (a.u.)
CCCGCTTCTTCCCCGCTGCTTGAATCAGTCGTATCCTCACCGGAGTCACCTAGTGCAG | 11400 fluorescence intensity (a.u.)
ATCACACGCTGCACCTCTCCCGCGCCCACCAGTCCACTCACGGAGTCACCTAGTGCAG | 18500 fluorescence intensity (a.u.)
TCGGGGCGGGTCTGGGAGGGCTTGCGCTTGACACGGACGACGGAGTCACCTAGTGCAG | 17200 fluorescence intensity (a.u.)
TAGTTTCTTGTTTTCAGTTTTTTTTTCTTGTCATTTTTTTCGGAGTCACCTAGTGCAG | 19500 fluorescence intensity (a.u.)
